D1 PAM = enhances dopamine response at the human D1 receptor; HEK293 TREx D1 cells, calcium flux, dopamine EC20 potentiation; potentiation, % at 10 µM; 360,000 tested, 0.036% active; in the data active means potentiation above about 30%
Target sequence (P21728 whole entry, looked up): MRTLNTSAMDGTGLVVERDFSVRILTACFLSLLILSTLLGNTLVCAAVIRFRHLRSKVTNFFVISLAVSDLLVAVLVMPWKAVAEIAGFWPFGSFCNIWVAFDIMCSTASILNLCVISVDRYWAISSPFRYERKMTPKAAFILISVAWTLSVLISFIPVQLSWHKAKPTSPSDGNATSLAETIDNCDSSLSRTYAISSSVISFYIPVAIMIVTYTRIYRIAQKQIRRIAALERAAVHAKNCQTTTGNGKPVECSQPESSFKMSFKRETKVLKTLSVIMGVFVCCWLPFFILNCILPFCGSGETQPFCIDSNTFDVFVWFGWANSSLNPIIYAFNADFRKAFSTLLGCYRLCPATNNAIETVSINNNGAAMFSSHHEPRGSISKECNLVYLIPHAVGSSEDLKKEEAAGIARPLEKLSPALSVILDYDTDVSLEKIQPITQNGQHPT
DRD3 antagonist = D3 dopamine receptor (human) antagonism; AID 652054; max response, negative = inhibition, %; 360,000 tested, 2.5% active; P35462; D3R cells, DiscoveRx beta-arrestin luminescence, antagonist mode; hits give low values; in the data active means max response below about -50%; inconclusive means no clear call, values can overlap the other calls
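Cells expressing the human receptor were seeded at 1500 cells/well, incubated overnight at 37 degrees C in 5% CO2, then exposed to library compounds with dopamine controls for 90 minutes at 37 degrees C before luminescent detection.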
D1 ag = activates the human D1 dopamine receptor. HEK293 T-REx D1 cells, calcium flux, agonist mode. activation, % at 2 µM. 360,000 tested, 1% active. AID 504660; in the data active means activation above about 30%
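Inducible HEK293 T-REx D1 cells, force-coupled to calcium signalling, were plated at 4000 cells/well with tetracycline and held overnight at 30 C. After no-wash calcium dye loading, compound-evoked calcium rise over 180 s flagged agonists.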
DRD3 agonist = activates the human D3 dopamine receptor; D3R DiscoveRx beta-arrestin cells, luminescence, 90 min; max activation, %; 410,000 tested, 0.58% active; in the data active means max activation above about 30%
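Agonist-mode cell screen: cells plated at 1500/well and incubated overnight at 37 °C, then exposed to library compounds for 90 min at 37 °C. Detection reagent was added for 30–60 min at room temperature, and luminescence was read.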
D1 antag = blocks dopamine activation of the human D1 receptor; activity change, negative = inhibition, % at 10 µM; HEK293 TREx D1 cells, calcium flux, dopamine EC80; hits give low values; 360,000 tested, 3.2% active; P21728; in the data active means activity change below about -30%
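Allosteric or orthosteric antagonism assessed as attenuation of the calcium response to EC80 dopamine, added 180 s after compound, in induced HEK293 Trex D1 cells loaded with no-wash calcium dye.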
Hits are given with their value; 0 = inactive; ? = inconclusive; - = no result given; ! = not active in a repeat. Sampled rows, rich in hits. Any-hit rate of the full collection: about 6%.

SMILES | D1 PAM | DRD3 antagonist | D1 ag | DRD3 agonist | D1 antag
CCC(C)NC(=O)c1ccc2nc(CCc3ccccc3)oc2c1 (centres undefined) | 0 | - | 0 | 0 | 0
COC(c1ccccc1)(c1ccccc1)[C@H](Oc1nc(C)cc(C)n1)C(=O)O | - | - | - | 0 | -
CCNC(=S)N1CCN(c2nc(-c3ccc(F)cc3)cs2)CC1 | 0 | 0 | 0 | 0 | 0
Cc1ccc(C2C(C(=O)O)c3ccccc3C(=O)N2C)c(C)c1 (centres undefined) | 0 | 0 | 0 | 0 | -40
CCc1ccc(NC(=O)c2sc3nc(C)c(Cl)c(C)c3c2NC(=O)c2ccccc2)cc1 | 0 | - | 0 | 0 | 0
CCN(Cc1ccccc1)S(=O)(=O)c1ccc(C(=O)Nc2nnc(-c3ccccc3OC)o2)cc1 | 0 | -85.9 | 0 | 0 | 0
O=C(CCN1C(=O)/C(=C\c2ccccc2F)SC1=S)N1CCOCC1 | - | 0 | - | 0 | -
CCCn1ccc2c(OCC(=O)Nc3ccc(C(F)(F)F)cc3)cccc2c1=O | 0 | - | 0 | 0 | -
NC(=O)NNc1ncc(C(F)(F)F)cc1Cl | 0 | 0 | 0 | 0 | 0
CCc1cccc(C)c1NC(=O)C1=C(C(=O)O)CCCC1 | 0 | 0 | 0 | 0 | -82.4
CCCCn1c(SCC(=O)Nc2nnc(C(C)C)s2)nc2c1c(=O)n(C)c(=O)n2C | 0 | 0 | 0 | 41 | 0
COc1cc(C2CC(=O)Nc3c2c(=O)n(C)c2ncnn32)cc(OC)c1OC (centres undefined) | 0 | - | 0 | 0 | 0
CN1CCCN(Cc2ccccc2Br)CC1 | 0 | -51 | 0 | 0 | 0
COc1ccccc1N1CCN(C(=O)Nc2ccc(F)c(Cl)c2)CC1 | 0 | 0 | 0 | 0 | -57
CCN(CC)Cc1c(O)ccc2c1O/C(=C\C=C\c1ccccc1)C2=O | 0 | 0 | 48.8 | 0 | 0
COc1cccc(CN2CCN(C(=O)c3ccco3)CC2)c1 | 0 | 0 | 0 | 37.4 | 0
CCCCCn1nc(C(=O)N2CCc3ccccc32)c2ccccc2c1=O | 0 | 0 | 0 | 0 | -51
CC1CN(CCCCSc2ccc(Cl)cc2)CC(C)O1 (centres undefined) | 0 | 0 | 0 | 0 | 0
O=C1c2[nH]nc(-c3ccccc3O)c2C(c2cccc(OCc3ccccc3)c2)N1CCO (centres undefined) | 0 | - | 0 | 0 | 0
O=C(O)CC1S/C(=N\N=C2CCCCCCC2)N(c2ccccc2)C1=O (centres undefined) | 0 | 0 | 0 | 0 | 0
CCOC(=O)c1c(CN2CCN(C)CC2)n(-c2ccccc2)c2cc(Br)c(O)cc12 | 0 | -64.0 | 0 | 0 | 0
CCCCCCSc1cccc(-c2nc3ccc(Cl)cn3c2NCCCC)c1 | - | 0 | - | 33.4! | -
COC(=O)N/N=C(\C)c1ccccc1Br | 0 | 0 | 0 | 0 | -31.4
COc1cccc(NC(=O)N2CCN3CCCCC3C2)c1 (centres undefined) | 0 | - | 0 | 0 | 0
COc1ccc(/C=C/C(=O)Nc2cccc(F)c2)cc1 | 0 | - | 0 | 0 | 0
SMILES | D1 PAM | DRD3 antagonist | D1 ag | DRD3 agonist | D1 antag
CCN1CCCC1CNC(=O)c1cc(N)ccc1OC (centres undefined) | - | -51.7 | - | 0 | -
O=c1[nH]ncc2c3ccccc3n(Cc3ccccc3)c12 | - | 0 | - | 0 | -
Cc1c(NC(=O)c2ccc(C(C)(C)C)cc2)cccc1[N+](=O)[O-] | 0 | 0 | 0 | 0 | -42
CCOC(=O)c1c(S(=O)(=O)N2CCCC(C(=O)NCc3ccc(Cl)cc3)C2)c(C)n(C)c1C (centres undefined) | 0 | - | 0 | 0 | 0
CCN[C@@H]1C[C@H](N)[C@@H](OC2OC(CN)=CCC2N)[C@H](O)[C@H]1O[C@H]1OC[C@](C)(O)[C@H](NC)[C@H]1O (some centres undefined) | - | - | - | 49 | -
O=C(Nc1ccc(O)c(-c2nc3ccccc3o2)c1)c1sc2ccccc2c1Cl | 0 | - | 0 | 0 | -30
CCOc1cc(/C=N/O)ccc1OCc1ccc([N+](=O)[O-])cc1 | 0 | 0 | 0 | 0 | 0
Cc1cccc(Cn2nc(C)n3c(cc4cc(C)ccc43)c2=O)c1 | 0 | - | 0 | 0 | 0
N#C/C(=N/Nc1ccc([N+](=O)[O-])cc1)C(=N)N1CCCCC1 | 0 | -54.2 | 0 | 0 | 0
CC(Oc1ccccc1)C(=O)Nc1ccc(C(=O)OCc2cc(=O)n3ccsc3n2)cc1 (centres undefined) | 0 | - | 0 | 0 | 0
CCOc1ccccc1CN1CCCC(C(=O)c2ccc(OC)c(OC)c2)C1 (centres undefined) | 0 | -51 | 0 | 0 | 0
C=CCn1c(SCCCCCC)nc(O)cc1=O | 0 | 0 | 0 | 0 | 0
Cc1ccc2c(=O)cc(C(=O)Nc3c(C)cccc3C)oc2c1 | 0 | - | 0 | 0 | -32.1
O=C(NCCc1nc2ccccc2n1Cc1ccccc1F)c1ccc(F)cc1 | 0 | - | 0 | 0 | -36
FC(F)(F)c1ccccc1NC(=S)NC1CCN(Cc2ccccc2)CC1 | 0 | -58 | 0 | 0 | 0
COC(=O)C1CCN(Cc2cn(-c3ccccc3)nc2-c2ccc3c(c2)OCO3)CC1 | 0 | -69.0 | 0 | 0 | 0
Cc1cc(=O)n2[nH]c(NC(=O)c3cccc(Cl)c3)nc2n1 | 0 | - | 0 | 0 | 0
CCCCOC(=O)CSc1nnc(-c2ccc(Cl)cc2Cl)o1 | 0 | -52 | 0 | 0 | 0
Cc1nnc(SCC(=O)Nc2sc3c(c2C(N)=O)CCC(C)C3)[nH]c1=O (centres undefined) | 0 | 0 | 0 | 0 | -47
Cn1c(-c2ccc(F)cc2)cnc1NCc1cc2c(cc1[N+](=O)[O-])OCO2 | 0 | 0 | 0 | 0 | -77
CN(Cc1ccc(OC(F)F)cc1)C(=O)c1ccc(S(=O)(=O)N(C)c2ccccc2)cc1 | 0 | 0 | 0 | 0 | -40
Cc1nc2ccccc2n1CC(O)COc1ccccc1Cl (centres undefined) | 0 | 0 | 0 | 0 | -46
CCOc1ccc2oc(=O)cc(CN3CCN(c4cc(C)ccc4C)CC3)c2c1 | 0 | - | 0 | 0 | 0
O=S(=O)(c1ccc(Cl)cc1)N1CCN(C(=S)Nc2ccc(F)c(Cl)c2)CC1 | 0 | 0 | 0 | 0 | -37
COc1ccc(C(=O)NNC(=O)CSc2nnc(COc3ccccc3)n2C)cc1 | 0 | 0 | 0 | 0 | 0
O=[N+]([O-])c1ccc(N/N=C/c2cccc(O)c2)cc1 | 0 | ? | 0 | 0 | 0
CC(=O)Nc1ccc(S(=O)(=O)N2CCN(S(=O)(=O)c3ccc(NC(C)=O)cc3)CC2)cc1 | 0 | 0 | 0 | 0 | 0
CCOC(=O)[C@H](CS)NCCN[C@@H](CS)C(=O)OCC | - | - | - | 0 | -
C1=C(CCNc2ncnc3c2[nH]c2ccccc23)CCCC1 | 0 | 0 | 0 | 0 | -34.4
CC(=O)c1cccc(NC(=O)COC(=O)c2ccc(S(C)(=O)=O)c([N+](=O)[O-])c2)c1 | 0 | ? | 0 | 0 | -34

Compound activity (PubChem BioAssay)
